tim23-1 inh: inhibits growth of tim23-1 mutant yeast. S. cerevisiae tim23-1 growth, BacTiter-Glo luminescence, 24 h. inhibition, % at 20 µM. 330,000 tested, 1.3% active;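 active means growth inhibition of the mutant yeast at or above 50%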;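 further: temperature-sensitive mutant grown at 25 °C; plate controls were DMSO-treated mutant yeast for no effect and medium wells lacking yeast for full effect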
TIM10 inh: inhibits growth of TIM10 yeast strain; S. cerevisiae TIM10 strain growth, BacTiter-Glo luminescence, 24 h; inhibition, % at 10 µM; 330,000 tested, 1.4% active; AID 463195;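 active means inhibition of 40% or more at the single tested concentration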;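 further: wild-type TIM10 isogenic control strain grown at permissive 25 °C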
NALP1 inh: blocks the NALP1 inflammasome reconstituted in yeast; AID 2071; inhibition, % at 10 µM; S. cerevisiae NALP1/ASC/caspase-1 growth, X-gal OD620, 72 h; 280,000 tested, 0.61% active; in the data active means inhibition mostly above about 24%, no sharp cut-off; inactive means mostly below about 32%
NALP3 yeast inh: blocks the NALP3 inflammasome reconstituted in yeast | inhibition, % at 10 µM | Yeast reconstituted NLRP3/ASC/caspase-1, beta-gal luminescence, 24 h | AID 2825 | 330,000 tested, 0.39% active;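 active means inhibition of 50% or more; inactive means inhibition below 50%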;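 further: plate controls were induced DMSO wells for no effect and uninduced yeast grown without galactose for full effect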
tim10-1 inh: growth inhibitors of tim10-1 mutant yeast. S. cerevisiae tim10-1 ts strain growth, BacTiter-Glo, 24 h. inhibition, % at 20 µM. 330,000 tested, 2.2% active;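 active means inhibition of at least 40%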;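 further: mutant grown at 25 °C; 0% = DMSO wells with yeast and 100% = wells holding no yeast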
An asterisk follows results filed as active. The list is not random: actives were taken first. Their share in the collection is about 4%.

Screening O=C(O)CN1CCc2ccccc2C1 returned tim23-1 inh 8, TIM10 inh -11, NALP1 inh 32*, NALP3 yeast inh -16 and tim10-1 inh 1.
COc1ccc(CC(NC(C)=O)C(=O)NC2CCN(c3ncccc3[N+](=O)[O-])CC2)cc1 (centres undefined) was read as tim23-1 inh 7, TIM10 inh -8, NALP1 inh 15, NALP3 yeast inh 27 and tim10-1 inh 5.
Screening COc1cc2c(cc1OC)C(c1cccc(C)c1)CC(=O)N2 (centres undefined) returned tim23-1 inh 0, TIM10 inh 12, NALP1 inh 44*, NALP3 yeast inh 20 and tim10-1 inh 10.
For O=C(CN(C(=O)CCC(=O)Nc1nccs1)c1ccc(F)cc1)NCc1ccccc1 the results were tim23-1 inh 11, TIM10 inh 7, NALP1 inh -7, NALP3 yeast inh 5 and tim10-1 inh -1.
`N#C/C(=C\c1c(Oc2ccccc2F)nc2ccccn2c1=O)C(=O)NC1CCS(=O)(=O)C1` (centres undefined) gave tim23-1 inh 9, TIM10 inh -5, NALP1 inh -2, NALP3 yeast inh 20 and tim10-1 inh -7.
`CCCn1c(SCc2nc3ccccc3s2)n[nH]c1=O` gave tim23-1 inh 7, TIM10 inh 9, NALP1 inh 33*, NALP3 yeast inh -4 and tim10-1 inh 18.
`O=C(c1ccc([N+](=O)[O-])cc1)N(Cc1ccc(Br)cc1)N1C(=O)CCCC1=O` gave tim23-1 inh 10, TIM10 inh 19, NALP1 inh 34*, NALP3 yeast inh 6 and tim10-1 inh 22.
For CCC1CCCCN1C(=O)CSc1nnc(-c2ccc(Cl)cc2)o1 (centres undefined) the results were tim23-1 inh 16, TIM10 inh 5, NALP1 inh 14, NALP3 yeast inh 38 and tim10-1 inh 27.
For COc1ccc(Cl)cc1N1C(=O)/C(=C\c2sccc2C)N=C1SCC(=O)NC1CC1 the results were tim23-1 inh 34, TIM10 inh 33, NALP1 inh -7, NALP3 yeast inh 36 and tim10-1 inh 39.
Screening O=S(=O)(c1cccc(C(F)(F)F)c1)N1CCC(c2cc(-c3cccc4ccccc34)n[nH]2)CC1 returned tim23-1 inh 8, TIM10 inh 24, NALP1 inh 37*, NALP3 yeast inh 4 and tim10-1 inh 33.
O=C(Nc1ccc(Cl)cc1)NC1CCCC1Cc1ccco1 (centres undefined) was read as tim23-1 inh 26, TIM10 inh 33, NALP1 inh 5, NALP3 yeast inh 14 and tim10-1 inh 33.
`COc1ccccc1CNC(=O)c1cc2ccccc2oc1=O` gave tim23-1 inh 12, TIM10 inh 8, NALP1 inh 28*, NALP3 yeast inh 7 and tim10-1 inh 11.
`COc1ccccc1N1CCN(CC(O)COc2ccc3c(c2)OCO3)CC1` (centres undefined) gave tim23-1 inh -5, TIM10 inh -2, NALP1 inh 23*, NALP3 yeast inh 3 and tim10-1 inh 5.
`c1ccc(-n2nnnc2-c2cnc(-c3ccncc3)nc2-c2cccs2)cc1` gave tim23-1 inh 19, TIM10 inh -30, NALP1 inh 22*, NALP3 yeast inh 10 and tim10-1 inh 11.
For CC(=O)Nc1ccc(S(=O)(=O)NCC2CCC(C(=O)NCc3ccccc3)CC2)cc1 (centres undefined) the results were tim23-1 inh 3, TIM10 inh 5, NALP1 inh 1, NALP3 yeast inh 25 and tim10-1 inh 5.
For CC1(C)C(C=C(Cl)Cl)C1C(=O)Nc1ccc([N+](=O)[O-])cc1 (centres undefined) the results were NALP1 inh 57*.
`C=CCNc1nc(-c2ccccc2)nc(-n2ccnc2)n1` gave tim23-1 inh 27, TIM10 inh 35, NALP1 inh 2, NALP3 yeast inh 27 and tim10-1 inh 20.
Screening CC1CCc2cc(F)cc3c(=O)c(C(=O)O)cn1c23 (centres undefined) returned tim23-1 inh 9, TIM10 inh -5, NALP1 inh 102*, NALP3 yeast inh 11 and tim10-1 inh -4.
`O=C(NCCc1ccc([N+](=O)[O-])cc1)c1ccccc1` gave tim23-1 inh 9, TIM10 inh 14, NALP1 inh 34*, NALP3 yeast inh 2 and tim10-1 inh 6.
Screening COc1ccc(CCNC(=O)c2ccc(OCC(=O)N3CCOCC3)c(OC)c2)cc1OC returned tim23-1 inh 0, TIM10 inh 1, NALP1 inh 30*, NALP3 yeast inh 6 and tim10-1 inh -10.
COc1cc(/C=C/C(=O)OCC(=O)NCCc2ccc(S(N)(=O)=O)cc2)ccc1OCC#N was read as tim23-1 inh 6, TIM10 inh -10, NALP3 yeast inh 13 and tim10-1 inh -3.
`COc1ccc(-c2csc(NCCn3c(C)nc4cc(C(F)(F)F)ccc43)n2)cc1` gave tim23-1 inh 47, TIM10 inh 13, NALP3 yeast inh 23 and tim10-1 inh 15.
For Cc1ccc(C(=O)N2CCN(c3ccccc3Cl)CC2)cc1[N+](=O)[O-] the results were tim23-1 inh 46, TIM10 inh 10, NALP1 inh 38*, NALP3 yeast inh 11 and tim10-1 inh 13.
Screening CCC(=O)N1c2ccccc2[C@@H](N(C(C)=O)c2ccccc2)C[C@H]1C returned tim23-1 inh 16, TIM10 inh -1, NALP1 inh 8, NALP3 yeast inh 17 and tim10-1 inh 16.
Screening O=c1cc(-c2ccc(F)cc2)[nH][nH]1 returned tim23-1 inh 1, TIM10 inh -5, NALP1 inh 20, NALP3 yeast inh 11 and tim10-1 inh 8.
Screening CC(C)NC(=O)c1cc2cc([N+](=O)[O-])ccc2s1 returned tim23-1 inh 1, TIM10 inh 2, NALP1 inh 4, NALP3 yeast inh 22 and tim10-1 inh -24.
CC(Oc1ccc(Cl)cc1Cl)C(=O)NCCCN1CCOCC1 (centres undefined) was read as tim23-1 inh 3, TIM10 inh -39, NALP1 inh 41*, NALP3 yeast inh 19 and tim10-1 inh -21.
`CC1=CC(=O)C=C(C)C1=NOS(=O)(=O)c1ccccc1` gave NALP1 inh 104*.
For O=S(=O)(c1cccc(-c2csc(-c3cccnc3)n2)c1)N1CCCCC1 the results were tim23-1 inh 29, TIM10 inh 13, NALP1 inh 2, NALP3 yeast inh 24 and tim10-1 inh 26.
Screening CCCCNc1nc(-c2ccccc2)nc(-n2ccnc2)n1 returned tim23-1 inh 15, TIM10 inh 10, NALP1 inh 44*, NALP3 yeast inh 20 and tim10-1 inh 15.
For Cc1ccc(CNC(=O)CCS(=O)(=O)c2ccc(Br)s2)cc1 the results were tim23-1 inh 5, TIM10 inh 12, NALP1 inh 43*, NALP3 yeast inh 8 and tim10-1 inh 18.
Screening CC(=O)c1sc(NC(=O)CCCOc2ccc(Cl)cc2)nc1C returned tim23-1 inh -23, TIM10 inh -30, NALP1 inh 10, NALP3 yeast inh 2 and tim10-1 inh -34.
CCCCn1c(N)c(N(CCC)C(=O)C2CCCC2)c(=O)[nH]c1=O was read as tim23-1 inh 1, TIM10 inh 2, NALP3 yeast inh 11 and tim10-1 inh -7.

Source: PubChem
